# According to PubChem BioAssay AID623868 (Vanderbilt High Throughput Screening Facility, 2012):
# In all, about 2,100 compounds went through this assay and about 760 (36%) were called active. Only a sample is shown. Values without a mark were called inactive.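 How the source made its calls: active means thallium-flux fluorescence traces judged by eye to show enhanced or reduced glutamate response, manual score 1 or -1, so both directions (some results past the limit were not filed as active); inactive means the rest, including fluorescent or raised-baseline compounds.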
# Experiment: non-GIRK thallium flux modulation in mGlu8 cells, confirmation, counter-screen for GIRK activator project, cell-based, HEK-293 rmGlu8, no GIRK (AID 623868);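 further: extra codes mark interference with 3 for fluorescent and 4 for baseline rise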
# Conditions: thallium flux fluorescence, at 10 µM, actives lie on both sides, codes: 1 enhancer, -1 blocker, 0 none, thallium stimulus containing EC20 glutamate
row,Structure (SMILES),manual score
1,CC1CCCN(C(C(=O)Nc2ccc3c(c2)OCO3)c2ccccc2)C1 (stereo not drawn),-0.5
2,Cc1cc2nc(CCN(C(=S)NCC(C)C)C3CCCC3)[nH]c2cc1C,0
3,Cc1ccc(C(=O)N/N=C/C2=Cc3ccccc3OC2C)cc1 (stereo not drawn),1 (active)
4,COC(=O)c1sc(NC(=S)NC(=O)c2ccccc2Cl)nc1C,1 (active)
5,CC(=O)c1ccc(OC(=O)N(c2ccccc2)c2ccccc2)cc1,0
6,Clc1ccc2c(c1)-c1nnc(Br)n1-c1ccccc1S2,-1 (active)
7,CC(C)Oc1cccc(C(=O)NC(=S)N2CCN(c3ccc(C(F)(F)F)cc3[N+](=O)[O-])CC2)c1,1 (active)
8,CCCCCCCC1CC(CSc2ncn[nH]2)OC1=O (stereo not drawn),0
9,O=C(NNC(=O)c1cccs1)Nc1cccc(Cl)c1,0
10,COC(=O)c1cc(=O)n(CCc2ccc(OC)cc2)c(=Nc2ccc(F)c(Cl)c2)s1,0
11,S=C(Nc1cccc(Cl)c1)Nc1ccccc1Oc1ccccc1,0
12,COc1ccc(NC(=O)Nc2ccccc2C(=O)N2CCCC2)cc1,0
13,O=C(Cc1cccs1)Nc1cccnc1,0
14,CC(c1ccco1)N(C(=O)c1ccccc1NS(=O)(=O)c1cc([N+](=O)[O-])ccc1Cl)c1ccccn1 (stereo not drawn),1 (active)
15,Cc1ccc(S(=O)(=O)c2c(C)cc(C)nc2Cl)c(C)c1,0
16,CCC1CCCCN1C(=O)CSc1nnc(-c2ccco2)o1 (stereo not drawn),0
17,COc1cc(/C=C2/SC(=S)NC2=O)ccc1OS(=O)(=O)c1ccc(C)cc1,1 (active)
18,CCn1c(=O)cc(OCC(=O)Nc2cccc(C)n2)c2ccccc21,0
19,Cc1cc(N2CCN(c3ccccc3)CC2)nc(NCc2ccccc2)n1,0
20,O=C(/C=C/c1ccccc1)NC(NC(=S)Nc1cccc(O)c1)C(Cl)(Cl)Cl (stereo not drawn),3
21,CCOc1ccc(-n2c(Cc3cc(=O)[nH]c(=O)[nH]3)nnc2SC(C)C(=O)OC)cc1 (stereo not drawn),0
22,COC(=O)c1cc(OC)c(OC)cc1NC(=O)Nc1ccc(OC)cc1OC,0

row,Structure (SMILES),manual score
1,N#CC1(Cc2ccc([N+](=O)[O-])cc2)c2ccccc2C=CN1C(=O)c1ccccc1 (stereo not drawn),0
2,O=C(Nc1nnc(-c2ccc(Cl)cc2)o1)C1=COCCO1,0.5
3,CCOC(=O)c1sc(NC(=S)NC(=O)c2ccco2)nc1C,1 (active)
4,COc1ccccc1OCC(O)Cn1c(=N)n(Cc2ccccc2)c2ccccc21 (stereo not drawn),0
5,CCc1ccc(NCc2cc3c(C)nn(-c4ccccc4)c3[nH]c2=O)cc1,0
6,Cc1oc(-c2ccccc2)nc1CS(=O)CC(=O)O (stereo not drawn),1 (active)
7,CCCCCNC(=O)c1ccc2c(=O)[nH]c3c(C(=O)NCC4CCCO4)sc(=S)n3c2c1 (stereo not drawn),-1 (active)
8,Cc1ccccc1C(=O)NC(=S)Nc1sc2c(c1C#N)CCCC2,0
9,Cc1ccccc1C(=O)NC(=S)Nc1ccc(Oc2ccc(Cl)cc2)cc1,0
10,O=S(=O)(Nc1ccc2nc(C(F)(F)F)[nH]c2c1)c1ccccc1,0
11,COc1ccccc1/C=C/C(=O)NC(=S)N(C)C1CCCCC1,1 (active)
12,O=C(CC(=O)Nc1ccccn1)Nc1ccccn1,0
13,O=C(NNS(=O)(=O)c1cc(Cl)cc(Cl)c1)c1sccc1-n1cccc1,0
14,COC(=O)c1c(NC(=O)Cc2cccs2)sc(C(=O)NC2CCCCC2)c1C,0
15,O=C(NC(=S)N1CCCc2ccccc21)c1ccc(Br)cc1,1 (active)
16,CCN1CCCC1CNC(=O)C1CCN(Cc2nc(-c3cccc(Br)c3)oc2C)CC1 (stereo not drawn),0
17,CCc1cccc(CC)c1-n1c(SCC(=O)N2CCc3ccccc3C2)nnc1-c1cccnc1,0
18,CN(C)CCNC(=O)c1cc2c(s1)-c1ccccc1OC2,0
19,O=C(NCc1ccccc1)C(=O)Nc1nc(C23CC4CC(CC(C4)C2)C3)cs1,0
20,O=c1c2c(nc3c(-c4ccccc4)c[nH]n13)CCCC2,1 (active)
21,COc1ccc(S(=O)(=O)N(CC(=O)N2CCN(c3ccccc3)CC2)c2ccccc2)cc1,0
22,S=c1[nH]nc(-c2cc3ccccc3o2)n1Cc1ccccc1,1 (active)

row,Structure (SMILES),manual score
1,O=C(COc1ccccc1)NC(=S)Nc1ccc2c3c(cccc13)CC2,1 (active)
2,O=C(NC(=S)Nc1ccccc1)c1cc(-c2ccccc2)nc2ccccc12,0.5
3,CC(C)N(CCn1c(=S)[nH]c2ccccc2c1=O)C(C)C,1 (active)
4,CCOC(=O)c1cccc(NC(=O)CSc2nnc(-c3cccnc3)n2C)c1,-1 (active)
5,COc1ccc(NC(=O)C(=O)NNC(=O)c2cccs2)c(OC)c1,1 (active)
6,CCn1c(=NC(=O)CSC(C)=O)sc2ccccc21,1 (active)
7,Cc1cs/c(=N\N=C\c2cccc([N+](=O)[O-])c2)n1Cc1ccco1,0
8,CC(NC(=O)c1ccccc1NC(=O)CSc1nnnn1C)c1ccccc1 (stereo not drawn),0
9,Cc1cnc(NC(=O)CSc2nc3ccccc3c(=O)[nH]2)s1,0
10,CCC(c1nnnn1Cc1ccc(OC)cc1)N(CCCO)Cc1cc2cc3c(cc2[nH]c1=O)OCO3 (stereo not drawn),0
11,Oc1ccc2ccccc2c1N=Nc1ccccn1,1 (active)
12,Brc1ccc(-c2nnc3c4ccccc4nc(N4CCOCC4)n23)cc1,0
13,CCOC(=O)c1c(C)[nH]c2c1cc(O)c1ccccc12,0
14,N=C1/C(=C/c2cccs2)C(=O)N=C2SN=C(SCc3ccccc3)N12,1 (active)
15,Cc1cc(C)c(NC(=O)/C(=C/c2ccco2)c2ccccc2)c(C)c1,0
16,Cc1ccc(C)c(NC(=S)NNC(=O)c2csc3c2CCCC3)c1,1 (active)
17,O=C(NC(=S)Nc1ccc2oc(-c3cccnc3)nc2c1)c1cccc(Cl)c1,0
18,Cn1c(=O)c(NCCO)c2c3c(cccc31)C(=O)c1ccccc1-2,3
19,Fc1cccc2sc(Nc3nnc(-c4ccccc4)o3)nc12,1 (active)
20,COCC(=O)/C=C1\Sc2ccccc2N1C,0
21,Cc1ccc(C2CC2C(=O)NNC(=S)Nc2cccc(Cl)c2)cc1 (stereo not drawn),0
22,CCN1CCCC1CNC(=O)CSCc1nc(-c2ccccc2C)oc1C (stereo not drawn),0

row,Structure (SMILES),manual score
1,Cc1c(C(=O)N2CCc3ccccc32)oc2c1C(=O)CC(C)(C)C2,0
2,Cc1ccc(CC(=O)N2CCN(c3cccc(C(F)(F)F)c3)CC2)cc1,0
3,O=C1c2ccsc2SCCN1Cc1c(Cl)cccc1Cl,0
4,Cc1ccc(N2C(=S)N=C(Nc3ccccc3C)C23CCOC(C)(C)C3)cc1 (stereo not drawn),1 (active)
5,S=c1[nH]nc(-c2ccc(Br)o2)n1Cc1ccccc1,1 (active)
6,N#CCCn1nc(-c2ccc(Cl)cc2)cc1Nc1ccccc1NC(=O)C(F)(F)F,0
7,O=C(Nc1ccc(OCC(=O)N2CCC(Cc3ccccc3)CC2)cc1)c1ccco1,0
8,O=C(NC(=S)Nc1ccc(N2CCCCC2)cc1)c1cccs1,1 (active)
9,CCOC(=O)Cc1csc(NC(=S)NC(=O)c2ccccc2)n1,1 (active)
10,CCc1cc2cccc(C)c2nc1SCC(=O)c1ccc(NC(C)=O)cc1,1 (active)
11,O=C(NC(=S)NNC(=O)c1cccs1)c1ccc(Br)o1,1 (active)
12,Cc1ccccc1NC(=S)NC(=O)c1cc(-c2ccccc2)nc2ccccc12,1 (active)
13,CN(C)Cc1c(O)c(Cl)cc2c3c(c(=O)oc12)CCCC3,0
14,c1ccc2c(N3CCCCCC3)nc(-c3ccncc3)nc2c1,0
15,Cc1ccc(C(=O)Nc2nc(-c3ccccc3)c(-c3ccccc3)o2)cc1,1 (active)
16,CCc1cc(-c2n[nH]c(C)c2-c2nc3ccccc3n2C)c(O)c(CN2CCN(C)CC2)c1O,0
17,Cc1ccc(-c2nnc(SCC(=O)Nc3cccc(C(=O)N4CCOCC4)c3)n2C)cc1,0
18,CCCCSc1nc(N)c(NC(=O)c2ccco2)c(=O)[nH]1,0
19,Cc1nccn1CCc1nc(N)nc(N)n1,0
20,CC(C)NC(=S)N/N=C/c1cc(Br)ccc1O,1 (active)
21,CC1=NN(C(N)=S)C(=O)C1N=Nc1ccc(C)cc1C (stereo not drawn),1 (active)
22,Oc1[nH]c2ccccc2c1N=Nc1nc2ccccc2s1,1 (active)

row,Structure (SMILES),manual score
1,O=C(NC(=S)Nc1ccccn1)c1ccco1,1 (active)
2,Cc1ccc(S(=O)(=O)N2CCN(C)CC2)cc1-c1nnc2c3ccccc3c(C)nn12,0
3,Cc1ccccc1CNS(=O)(=O)c1ccc2c(c1)OCCO2,0
4,CCOC(=O)C1=C(O)C(=O)N(c2ccc(S(N)(=O)=O)cc2)C1c1ccccc1 (stereo not drawn),-1 (active)
5,COc1cccc(-c2cc(C(=O)NC3CCCC3)no2)c1,0
6,Fc1ccc(NC(=S)N/N=C/c2ccc(F)c(F)c2)c(F)c1,1 (active)
7,O=C(NC1CC1)c1ccc(CSCc2cccc(F)c2)o1,0
8,Cc1cc2cc3c(cc2nc1SCC(=O)N1CCN(C(=O)c2ccco2)CC1)OCO3,-1 (active)
9,CC(C)C1Cc2c(sc3[nH]c(=S)n(Cc4ccccc4)c(=O)c23)CO1 (stereo not drawn),1 (active)
10,O=C(NC(=S)Nc1cc(C(F)(F)F)ccc1Cl)c1ccccc1,0
11,O=C(CN1CCCCC1)Nc1cccc(Oc2ccccc2)c1,0
12,CCN=c1scc(-c2ccco2)n1/N=C/c1ccc(O)cc1,0
13,O=C(COc1ccccc1)NNC(=S)NC(=O)c1ccc(Cl)cc1Cl,1 (active)
14,Cc1sc2nc(C(C)C)nc(SCC(=O)NCc3ccco3)c2c1C,1 (active)
15,CC(C)Sc1oc(-c2ccco2)nc1S(=O)(=O)c1ccccc1,0
16,COc1cccc2c1OC[C@@H](CO)[C@H]2N(C)C(=O)Nc1ccccc1,0
17,COCCCNCCCOc1ccc(Cl)cc1Br,0
18,Nc1nc(Nc2ccccc2)nc(NCc2ccco2)c1[N+](=O)[O-],0
19,CCOC(=O)N1CCN(C(=O)CN(Cc2ccccc2)S(=O)(=O)c2ccc(OC)c(C)c2)CC1,0
20,O=C(CSc1nc(-c2ccccc2)cc(C(F)(F)F)n1)NCCN1CCOCC1,0
